# Assay outcomes from PubChem.
# Pol beta inh = inhibitors of human DNA polymerase beta | P06746 | Pol beta primer extension/strand displacement, fluorescence kinetic | Potency, µM (highest dose often 114 µM), for inactives: at the highest dose activity change, negative = inhibition, most hits filed as inhibitors | 340,000 tested, 1.3% active | AID 485314; note: % is set by controls: 0 for no effect and ±100 for the full control effect
#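 Curves were derived by four-parameter Hill fits of normalized qHTS data. The kinetic fluorescent primer-extension read was taken at 0 and 10 min after 50 nM substrate, following a 15 min room-temperature preincubation of 10 nM enzyme with compounds.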
# Pol eta inh = inhibitors of human DNA polymerase eta; Q9Y253; recombinant Pol eta, fluorescent DNA replication assay; Potency, µM (series often up to 114 µM), inactives show at the top dose activity change, negative = inhibition, most hits filed as inhibitors; 390,000 tested, 1.2% active; note: % is set by controls: 0 for no effect and ±100 for the full control effect
#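 Pol eta at 10 nM preincubated with compounds 15 min at room temperature; reaction started with fluorescent substrate (50 nM final) and read kinetically at 0 and 10 min.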
# FEN1 inh-1 = inhibitors of human flap endonuclease 1 | Recombinant FEN1 flap cleavage, fluorescence, 15 min | Potency, µM (top dose mostly 114 µM), for inactives: at the highest dose activity change, negative = inhibition, actives largely listed as inhibitors | 390,000 tested, 0.35% active | AID 588795; note: % is set by controls: 0 for no effect and ±100 for the full control effect; nearly all actives have a fitted effect of over 65% in size
#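 Concentration–response screening of FEN1 (10 nM): 15 min compound preincubation at room temperature, reaction started with 50 nM substrate and read at 0 and 15 min. Corrected, normalized data were fitted by a four-parameter Hill equation.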
# POLK inh = DNA polymerase kappa (human) inhibition | Q9UBT6 | AID 588579 | Potency, µM (titrated, usually from 107 µM), inactives show at the top dose activity, negative = inhibition, hits mostly inhibitors | 400,000 tested, 0.53% active | purified Pol kappa, fluorescent DNA synthesis assay, 10 min; note: % is set by controls: 0 for no effect and ±100 for the full control effect
#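 10 nM Pol kappa was preincubated with compounds for 15 min at room temperature. Reaction started with 50 nM (final) substrate. Fluorescence read kinetically at 0 and 10 min.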
# Pol iota inh = DNA polymerase iota (human) inhibition. Q9UNA4. Pol iota fluorescent replication assay, 10 min. Potency, µM (series often up to 115 µM), inactives show top-dose activity, negative = inhibition, usual class: inhibitors. 390,000 tested, 1% active
#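 Fluorescent replication assay read twice, at 0 min and 10 min after adding 50 nM (final) substrate. Enzyme (10 nM) and compounds were first incubated 15 min at room temperature; enzyme-free buffer wells were negative controls.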
# WRN inhibitor = blocks human WRN helicase | Q14191 | WRN helicase unwinding, fluorescent forked duplex, kinetic | Potency, µM (titrated, usually from 114 µM), for inactives: top-dose activity change, negative = inhibition, hits mostly inhibitors | AID 651768 | 360,000 tested, 0.46% active; note: % is set by controls: 0 for no effect and ±100 for the full control effect; nearly all actives have a fitted effect of over 55% in size
#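 WRN at 20 nM final was preincubated with compound for 15 min at room temperature; reaction started with 100 nM forked duplex oligonucleotide carrying fluorophore and quencher plus 2 mM ATP (final). Unwinding followed kinetically by red fluorescence (ex 525/em 598 nm).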
# FEN1 inh-2 = FEN1 inhibition, cherry-pick retest | shares compounds with FEN1 inh-1 | Potency, µM, usual class: inhibitors | 880 tested, 79% active | AID 720498 | FEN1 flap cleavage, TAMRA/BHQ2 fluorogenic DNA substrate; note: nearly all actives have a fitted effect of over 60% in size
# * hit, by the source's call; ? = inconclusive; / = no result shown; [ ] = dose if it differs, or a comment. In the library only some 2.4% were active in any assay of this set; here they are far more common. Calls come from the whole dose curve; as a rule, active = well fitted curve in the direction sought with a large enough effect; inconclusive = small, poorly fitted or top-dose-only effect, or another doubt; inactive = no such curve, though single readings can be large; an effect the other way counts as inactive or inconclusive. Potency is the fitted concentration of half-maximal effect.
SMILES,Pol beta inh,Pol eta inh,FEN1 inh-1,POLK inh,Pol iota inh,WRN inhibitor,FEN1 inh-2
O=S(=O)(c1ccccc1C(F)(F)F)N1CCN(c2nc(-c3cccs3)nc3ccccc23)CC1,/,/,10.7%,10.0%,?,/,/
O=C(COC(=O)c1ccc([N+](=O)[O-])o1)c1ccccc1,18.4%,-11.7%,-14.4%,-17.9%,-0.6%,-6.4%,/
COc1ccc(OC)c(NC(=O)CSc2nccn2-c2cc(C)cc(C)c2)c1,10.8%,-4.3%,-9.4%,-8.2%[60.1 µM],-4.9%,/,/
Cc1noc(C)c1-c1cncnc1NCc1ccccc1,/,/,/,0.8%[60.1 µM],/,/,/
Cc1ccccc1OCCCCCNCCO,-0.8%,-14.7%,9.0%,-3.6%,?,-3.2%,/
CCOC(=O)SC1=N/C(=C\c2ccc(N(C)C)cc2)C(=O)S1,-18.5%,-5.9%,-0.9%,-13.0%,-29.0%[58.9 µM],-19.5%,/
Cc1ccc(-n2nc(C(=O)N3CCC(C)CC3)c(=O)n(C)c2=O)cc1,-9.5%,-16.4%,1.7%,-1.5%[60.1 µM],9.6%,/,/
COc1cc(/C=C/C(=O)c2ccc(NS(=O)(=O)c3ccc(C)cc3)cc2)ccc1OC(F)F,-0.7%,?,-12.4%,-9.3%,-19.2%,-9.0%,/
Cc1ccc2c(c1)c1ccc3c(c1n2C)C(=O)C=CC3=O,1.2%,-17.3%,-19.2%,-19.0%,?,-16.2%,/
Cc1cccc(Cc2c(C)nc3nc(SCc4ccccc4C)nn3c2C)c1,0.5%,-21.2%,-10.0%,-5.9%[60.1 µM],14.0%,/,/
COc1cc(NC(=O)c2cc3c(C)nc4ccccc4c3o2)cc(OC)c1OC,?,?,?,-33.3%,-13.8%,?,?
O=c1c2ccccc2nc2sc(Nc3ccc4c(c3)CNC4)nn12,/,/,/,/,/,/,37.9*
O=C(COC(=O)CNC(=O)c1ccc2c(c1)OCO2)Nc1ncc(Cl)cc1Cl,13.8%,-20.3%,-5.5%,-9.7%,29.8%,-7.0%,/
CCCCCC(=O)Nc1cccc(C2=NOC3(C2)C[C@@H](C(N)=O)N(C(=O)c2cc([N+](=O)[O-])cc([N+](=O)[O-])c2)C3)c1 (some centres undefined),-1.9%,-20.6%,-9.1%,-5.1%,1.4%,-4.1%,/
O=C1CN(C(=O)COC(=O)c2ccc([N+](=O)[O-])o2)c2ccccc2N1,/,?,?,-24.9%,?,1.1%[11.6 µM],19*
CCOc1cc(N2CCOCC2)c(OCC)cc1NC(=O)COC(=O)c1ccc([N+](=O)[O-])o1,/,?,28.2µM*,-22.8%,39.6%,-5.0%[11.6 µM],8.49*
CC(OC(=O)c1ccc([N+](=O)[O-])o1)C(=O)NC1CCCCC1C (centres undefined),/,?,12.6µM*,-16.0%,-6.4%,6.3%,6.01*
O=C1c2cccc3cc([N+](=O)[O-])cc(c23)C(=O)N1/N=C/c1ccc(O)cc1O,39.8µM*,50.1µM*,?,?,?,?,42.6*
CC1(C)CCC[C@@](C)([C@H]2CC[C@]3(C)[C@@H]2[C@H](O)C[C@@H]2[C@@]4(C)CC[C@H](O)C(C)(C)[C@@H]4CC[C@]23C)O1,/,/,/,-9.4%[60.1 µM],/,/,/
CCC(Sc1nc2ccsc2c(=O)n1Cc1ccc(C(=O)O)cc1)C(=O)Nc1ccc(C)c(Cl)c1 (centres undefined),?,79.4µM*,?,-30.0%,?,-18.5%,?
CC(C)Cn1c(N)c(C(=O)COC(=O)c2ccc([N+](=O)[O-])o2)c(=O)n(C)c1=O,?,?,?,-11.1%,26.0%,2.0%[11.6 µM],9.53*
Cc1ccc(-n2nc(C(=O)Nc3ccc(Br)cc3C)c(=O)n(C)c2=O)cc1,4.8%,-1.9%,15.2%,-12.3%[60.1 µM],12.8%,/,/
COc1ccc(Nc2c3ccccc3nc3ccccc23)cc1,?,-0.9%,?,-19.5%,?,?,30.1*
Cc1ccc2sc(N(Cc3cccnc3)C(=O)CCOc3ccccc3)nc2c1C,25.6%,-4.6%,-20.5%,-1.8%[60.1 µM],15.6%,/,/
Cc1cc2nc(N=C(N)N)nc(C)c2cc1C,-2.4%,-0.9%,17.8µM*,4.8%,-24.7%,77.5%,67.5*
SMILES,Pol beta inh,Pol eta inh,FEN1 inh-1,POLK inh,Pol iota inh,WRN inhibitor,FEN1 inh-2
CCOC(=O)c1c(C)[nH]c(C)c1S(=O)(=O)NCC(=O)N1CCN(c2cccc(C)c2)C(C)C1 (centres undefined),-20.9%,-14.9%,-6.9%,-15.3%,0.8%,/,/
Cc1c2cnccc2c(C)c2c1oc1ccccc12,/,?,35.5µM*,-3.7%,-10.7%,4.7%[11.6 µM],37.9*
CC(=O)C1=C(c2ccc(Cl)c(Cl)c2)N(C(C)=O)n2cnnc2S1,?,-20.6%,-10.8%,-3.2%[60.1 µM],?,/,/
COc1ccc(Nc2nc(N3CCCC3)c3ccccc3n2)cc1,35.5µM*,-28.8%,?,-5.4%,?,?,33.8*
Cc1cc(C)c2nc3nc(C)c(C)cc3c(N)c2c1,15.8µM*,-19.5%,44.7µM*,?,31.6µM*,7.7%[11.6 µM],23.9*
O=C(COC(=O)c1ccc([N+](=O)[O-])o1)Nc1cccc(S(=O)(=O)N2CCCCC2)c1,1.3%,3.0%,?,-28.0%,17.9%,4.1%[11.6 µM],30.1*
CC1=NN(c2ccccc2)C(=O)/C1=C/c1ccc[nH]1,8.9%,-18.3%,-23.2%,-12.1%,-5.4%,-9.1%,/
COC(=O)C1C[C@@H]2C3=C(C(=O)[C@@](C)(NC(=O)c4ccccc4)C3[C@H](C(=O)OC)C1)[C@H](C)n1c(=O)n(-c3ccccc3)c(=O)n12 (some centres undefined),/,/,-6.5%,-4.2%,-20.1%,/,/
Cc1cc(C)c(NC(=O)COCc2cc(-c3cccs3)on2)c(C)c1,16.7%,12.4%,12.0%,-9.4%,-16.7%,/,/
Brc1ccc(/C=C2\C=Cc3ccccc32)cc1,/,/,-0.2%,-16.9%,25.4%,/,/
COc1cc(C(=O)NC2CCN(C)CC2)ccc1Nc1ncc2c(n1)N(Cc1ccccc1)CCC(=O)N2C,/,-12.1%,?,-9.9%,39.1%,-14.8%,/
COC(=O)c1ccccc1NC(=O)c1cc2nc(-c3ccc(OC)cc3)cc(C(F)(F)F)n2n1,40.0%,0.4%,-4.8%,-9.3%,-2.4%,/,/
CN(C)c1ccc(C2CC(c3c(O)n(C4CCCCC4)c(=O)[nH]c3=O)=Nc3ccccc3S2)cc1 (centres undefined),11.4%,/,-4.9%,-2.3%,26.8%,/,/
CC(C)c1ccc2oc(-c3ccc(Cl)c(NC(=O)c4cccs4)c3)nc2c1,31.8%,-10.6%,-17.5%,-7.5%,-20.9%,/,/
c1ccc(CNc2c3ccccc3nc3ccccc23)cc1,?,?,?,-27.5%,?,?,10.7*
CCN(C(=O)COC(=O)c1ccc([N+](=O)[O-])o1)C1CCCCC1,/,89.1µM*,-15.7%,?,?,18.3%,16.9*
COc1ccc(S(=O)(=O)N2CCOCC2)cc1NC(=O)COC(=O)c1ccc([N+](=O)[O-])s1,/,?,-19.6%,-24.3%,89.1µM*,-13.1%[11.6 µM],6.75*
